Read-outs that look alike come from different tables or passages of the source.

One assay concerns ABL1. Set-up: species or system human, MV4-11 + K-562 + COLO205 + SK-N-BE2 + OVCAR-8. The conditions noted are these: read-out: apparent Kd, compound concentrations: 100 nM and 1000 nM (sheet 'Samples'), n = 1.
A further assay deals with ABL2. Set-up: species or system human, MV4-11 + K-562 + COLO205 + SK-N-BE2 + OVCAR-8. The conditions noted are these: read-out: apparent Kd, compound concentrations: 100 nM and 1000 nM (sheet 'Samples'), n = 1.
For a further assay, the system named is BCR. Also on record: species or system human, MV4-11 + K-562 + COLO205 + SK-N-BE2 + OVCAR-8. The conditions noted are these: read-out: apparent Kd, compound concentrations: 100 nM and 1000 nM (sheet 'Samples'), n = 1.
Another assay has as its system FYN. Set-up: species or system human, MV4-11 + K-562 + COLO205 + SK-N-BE2 + OVCAR-8. The conditions noted are these: read-out: apparent Kd, n = 1.
The test system of a further assay is HCK. Set-up: species or system human, MV4-11 + K-562 + COLO205 + SK-N-BE2 + OVCAR-8. The conditions noted are these: read-out: apparent Kd; compound concentrations: 100 nM and 1000 nM (sheet 'Samples'), CATDS: 1.5765780158237999E-2; n = 1.
In a further assay the test system is LCK. Set-up: species or system human, MV4-11 + K-562 + COLO205 + SK-N-BE2 + OVCAR-8. The conditions noted are these: read-out: apparent Kd, n = 1.
The subject of a further assay is PTK6. Set-up: species or system human, MV4-11 + K-562 + COLO205 + SK-N-BE2 + OVCAR-8. The conditions noted are these: read-out: apparent Kd; compound concentrations: 100 nM and 1000 nM (sheet 'Samples'), CATDS: 1.5181861275826099E-2; n = 1.
The subject of a further assay is RET. Set-up: species or system human, MV4-11 + K-562 + COLO205 + SK-N-BE2 + OVCAR-8. The conditions noted are these: read-out: apparent Kd; compound concentrations: 100 nM and 1000 nM (sheet 'Samples'), CATDS: 5.3896447188978902E-2; n = 1.
Another assay relates to RIPK2. Also on record: species or system human, MV4-11 + K-562 + COLO205 + SK-N-BE2 + OVCAR-8. The conditions noted are these: read-out: apparent Kd, compound concentrations: 100 nM and 1000 nM (sheet 'Samples'), n = 1.
Another assay concerns TNK1. Also on record: species or system human, MV4-11 + K-562 + COLO205 + SK-N-BE2 + OVCAR-8. The conditions noted are these: read-out: apparent Kd; compound concentrations: 100 nM and 1000 nM (sheet 'Samples'), CATDS: 2.1534980047370499E-2; n = 1.
Another assay deals with YES1. Set-up: species or system human, MV4-11 + K-562 + COLO205 + SK-N-BE2 + OVCAR-8. The conditions noted are these: read-out: apparent Kd; compound concentrations: 100 nM and 1000 nM (sheet 'Samples'), CATDS: 2.1066601667733099E-2; n = 1.
For a further assay, the system named is AAK1. Set-up: species or system human, MV4-11 + K-562 + COLO205 + SK-N-BE2 + OVCAR-8. The conditions noted are these: read-out: apparent Kd, n = 1.
Another assay has as its system CLK1. Also on record: species or system human, MV4-11 + K-562 + COLO205 + SK-N-BE2 + OVCAR-8. The conditions noted are these: read-out: apparent Kd, compound concentrations: 100 nM and 1000 nM (sheet 'Samples'), n = 1.
The next assay concerns CLK4. Set-up: species or system human, MV4-11 + K-562 + COLO205 + SK-N-BE2 + OVCAR-8. The conditions noted are these: read-out: apparent Kd, compound concentrations: 100 nM and 1000 nM (sheet 'Samples'), n = 1.
In another assay the test system is CSNK2A1;CSNK2A3. Set-up: species or system human, MV4-11 + K-562 + COLO205 + SK-N-BE2 + OVCAR-8. The conditions noted are these: read-out: apparent Kd, n = 1.
The test system of another assay is CSNK2A2. Set-up: species or system human, MV4-11 + K-562 + COLO205 + SK-N-BE2 + OVCAR-8. The conditions noted are these: read-out: apparent Kd, compound concentrations: 100 nM and 1000 nM (sheet 'Samples'), n = 1.
A further assay has as its target Q6ZSR9 (human, UniProt Q6ZSR9). Also on record: species or system MV4-11 + K-562 + COLO205 + SK-N-BE2 + OVCAR-8. The conditions noted are these: read-out: apparent Kd, n = 1.
The next assay relates to GAK. Also on record: species or system human, MV4-11 + K-562 + COLO205 + SK-N-BE2 + OVCAR-8. The conditions noted are these: read-out: apparent Kd, compound concentrations: 100 nM and 1000 nM (sheet 'Samples'), n = 1.
Where [1] appears, read: compound concentrations:100 nM and 1000 nM (sheet 'Samples').

Chain of Q6ZSR9 (Q6ZSR9 whole entry, looked up): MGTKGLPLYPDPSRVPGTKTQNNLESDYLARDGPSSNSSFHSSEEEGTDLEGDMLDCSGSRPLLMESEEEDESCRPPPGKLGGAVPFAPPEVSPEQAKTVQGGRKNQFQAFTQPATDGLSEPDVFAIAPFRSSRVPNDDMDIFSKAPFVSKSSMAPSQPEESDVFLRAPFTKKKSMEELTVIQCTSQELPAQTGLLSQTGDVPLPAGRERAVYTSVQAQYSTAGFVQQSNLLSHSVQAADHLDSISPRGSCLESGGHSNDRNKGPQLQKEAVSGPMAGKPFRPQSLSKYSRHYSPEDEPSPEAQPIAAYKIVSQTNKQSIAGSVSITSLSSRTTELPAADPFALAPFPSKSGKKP

Turning to `CN1C(=O)c2ccccc2N(C)c2nc(Nc3cnn(C4CCNCC4)c3)ncc21` [XMD-17-51], the potency estimated from few doses in the assay with ABL1 (CATDS: 3.0247523924653401E-2) was 152 nM; with ABL2 (CATDS: 2.0369269177780699E-2), 429 nM; in the assay with BCR (CATDS: 6.3621758322441394E-2), 32.4 nM; with FYN (compound concentrations: 100 nM and 1000 nM (sheet 'Samples'), CATDS: 1.52897278360091E-2), 1140 nM; with HCK, 1000 nM; in the assay with LCK (compound concentrations: 100 nM and 1000 nM (sheet 'Samples'), CATDS: 2.0561496325198901E-2) it was 418 nM. Besides, the potency estimated from few doses in the assay on PTK6 is 1170 nM; in the assay with RET, 44.2 nM; in the assay on RIPK2 (CATDS: 1.9176534260091301E-2) it was 514 nM; in the assay with TNK1, 366 nM; with YES1, 389 nM.

With `O=C1N=C(NCCc2cccc(F)c2)S/C1=C\c1ccc2ncccc2c1` [RO4508344-000], the potency estimated from few doses in the assay with AAK1 (compound concentrations: 100 nM and 1000 nM (sheet 'Samples'), CATDS: 0.102414054055007) is 806 nM; in the assay on CLK1 (CATDS: 0.18459427931802) it was 278 nM; in the assay with CLK4 (CATDS: 0.11348899784144) it was 644 nM; in the assay on CSNK2A1;CSNK2A3 (compound concentrations: 100 nM and 1000 nM (sheet 'Samples'), CATDS: 0.10848766260937499), 709 nM; with CSNK2A2 (CATDS: 0.12392603207531599) it was 541 nM; with Q6ZSR9 (compound concentrations: 100 nM and 1000 nM (sheet 'Samples'), CATDS: 9.5289389413805506E-2), 958 nM.

With `CC(C)c1cc(-c2ccc3c(N)n[nH]c3c2)nc(N)n1` [GSK2250882A], the potency estimated from few doses with AAK1 (setting [1]) was 838 nM; with Q6ZSR9 (setting [1]), 1370 nM.

For `O=C1N=C(NCCc2ccccn2)S/C1=C\c1ccc2ncccc2c1` [RO4508346-000], the potency estimated from few doses in the assay with AAK1 (compound concentrations: 100 nM and 1000 nM (sheet 'Samples'), CATDS: 8.8556384492670503E-2) is 711 nM; with CLK1 (CATDS: 0.10354679729128299), 485 nM; in the assay with CLK4 (CATDS: 0.116533275678242), 377 nM; with CSNK2A1;CSNK2A3 (compound concentrations: 100 nM and 1000 nM (sheet 'Samples'), CATDS: 0.14119727464160201), 262 nM; with CSNK2A2 (CATDS: 0.15250276369697799) it was 229 nM; in the assay with Q6ZSR9 (compound concentrations: 100 nM and 1000 nM (sheet 'Samples'), CATDS: 9.3045263541922094E-2), 625 nM. The potency estimated from few doses with RIPK2 (CATDS: 9.0933210372185796E-2) is 663 nM.

As to `COc1ccc(CNC(=O)NC2CCN(c3ccnc(Nc4cc(OC)c(OC)c(OC)c4)n3)C2)cc1` (stereo not shown) [GSK1379748A], the potency estimated from few doses in the assay on AAK1 (compound concentrations: 100 nM and 1000 nM (sheet 'Samples'), CATDS: 0.347671640618193) was 1680 nM; with Q6ZSR9 (compound concentrations: 100 nM and 1000 nM (sheet 'Samples'), CATDS: 0.34499454920455003) it was 1710 nM.

Regarding `Cl.O=C1N=C(NCc2ccccn2)S/C1=C\c1ccc2ncccc2c1` [RO4874953-001], the potency estimated from few doses was 813 nM in the assay with AAK1 (compound concentrations: 100 nM and 1000 nM (sheet 'Samples'), CATDS: 0.10575738699934099); 1020 nM in the assay with CLK1 (CATDS: 9.3934655889041305E-2); 598 nM with CLK4 (CATDS: 0.12673851417901799); 843 nM in the assay on CSNK2A1;CSNK2A3 (compound concentrations: 100 nM and 1000 nM (sheet 'Samples'), CATDS: 0.103683643435769); 870 nM in the assay on CSNK2A2 (CATDS: 0.101925374884365); 1370 nM in the assay with GAK (CATDS: 8.1785679571560799E-2). Further, in the assay with Q6ZSR9 (compound concentrations: 100 nM and 1000 nM (sheet 'Samples'), CATDS: 8.7999658255021304E-2), the potency estimated from few doses is 1160 nM.

`Nc1nc(-c2ccc3c(N)n[nH]c3c2)cc(N2CCCCC2)n1` [GSK2228768A]: the potency estimated from few doses in the assay with AAK1 (setting [1]) is 749 nM.

In the case of `COc1ccccc1CCNC1=NC(=O)/C(=C/c2ccc3ncccc3c2)S1` [RO4503316-000], the potency estimated from few doses with AAK1 (compound concentrations: 100 nM and 1000 nM (sheet 'Samples'), CATDS: 8.9875957971869994E-2) is 1540 nM; with CLK1 (CATDS: 0.207972147405552), 120 nM; with CLK4 (CATDS: 0.25242389415209998), 86.4 nM; with CSNK2A1;CSNK2A3 (compound concentrations: 100 nM and 1000 nM (sheet 'Samples'), CATDS: 0.132518653833052) it was 327 nM; with CSNK2A2 (CATDS: 0.17333569062509099), 171 nM; in the assay with Q6ZSR9 (compound concentrations: 100 nM and 1000 nM (sheet 'Samples'), CATDS: 9.2411068480935804E-2) it was 1310 nM.

Consider `COc1cc(Nc2nccc(N3CCC(NC(=O)C4COc5ccccc5O4)C3)n2)cc(OC)c1OC` (stereo not shown) [GSK1379761A], for which the potency estimated from few doses in the assay on AAK1 (compound concentrations: 100 nM and 1000 nM (sheet 'Samples'), CATDS: 0.26357344915845798) was 1120 nM; with Q6ZSR9 (compound concentrations: 100 nM and 1000 nM (sheet 'Samples'), CATDS: 0.25714063136794202), 1170 nM.

In the case of `NC(=O)c1cccc(Nc2nccc(Nc3cccc4[nH]ncc34)n2)c1` [GW782612X], the potency estimated from few doses in the assay with ABL1 (CATDS: 3.3551530123454902E-2) is 1900 nM; in the assay on ABL2 (CATDS: 4.6849720703519497E-2), 629 nM; in the assay with BCR (CATDS: 5.7731069178064698E-2), 381 nM; with CLK1 (CATDS: 3.6631639688053302E-2), 1340 nM; in the assay with CLK4 (CATDS: 4.0513674478844103E-2) it was 951 nM; in the assay on CSNK2A2 (CATDS: 3.4795292983427199E-2), 1630 nM. The potency estimated from few doses in the assay on GAK (CATDS: 4.0699733875589103E-2) was 937 nM; with RIPK2 (CATDS: 7.1079405795032996E-2) it was 247 nM.

As to `Cc1cccc(-c2cc(-c3c[nH]nc3-c3ccccn3)ccn2)c1` [GW679395X], the potency estimated from few doses in the assay on CSNK2A1;CSNK2A3 (setting [1]) was 2120 nM; in the assay on FYN (setting [1]), 1290 nM; in the assay with LCK (setting [1]), 1330 nM.

The values above are taken from publication PMC11062922 (Nature Chemical Biology, 2023).
